Pf Dd2 inh – Plasmodium falciparum Dd2 growth inhibition | P. falciparum Dd2 growth, SYBR Green, 72 h | AID 1347417 | 4.3% of 120,000 active | Potency, µM (titrated, usually from 28.9 µM), actives largely listed as inhibitors; active = well fitted inhibition curve with a large enough effect; note: nearly all actives have a fitted effect of over 65% in size
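Infected erythrocytes (Dd2, 0.3% parasitemia, 2.5% hematocrit final) are added to compound in RPMI-1640/Albumax II medium, grown 72 h at 37C in low oxygen, then lysed with saponin/Triton-X containing SYBR Green and read by fluorescence.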
Large screens that a line does not name were inactive. The entries come from a sample that favours hits as a whole.

O=C(N[C@@H]1CN(C(=O)NC2CCCCC2)CCC[C@H]1O)c1ccc(OCCN2CCOCC2)cc1	none
COc1ccc(S(=O)(=O)N2CCC(C)(C(=O)O)CC2)cc1	none
O=C(N1CCN(S(=O)(=O)c2cccs2)CC1)N1CC2CC(C1)[C@H]1CCCC(=O)N1C2 (stereo partly drawn)	none
COc1ccc(Nc2ccc3nnc(-c4ccccn4)n3n2)cc1	none
Fc1ccc(OC2CN(Cc3cccc4ccccc34)C2)cc1F	none
O=C(Nc1ccc([C@H]2OCC(=O)N(Cc3cccnc3)[C@@H]2CO)cc1)C1CCC1	none
O=C(O)C[C@@H]1CCN(C(=O)C2CC2)C[C@@H]1CCN1CCN(c2ccccc2)CC1	none
CN(C)c1ccc(CN2CCC3(Cc4ccccc4NC3=O)C2)cc1 (stereo not drawn)	Pf Dd2 inh 10µM
COc1ccc(-n2c(SCC(=O)N3CCCc4ccccc43)nc3c([nH]c4ccccc43)c2=O)cc1	none
COc1ccc(CN2CCn3c(nn(-c4ccc(C(F)(F)F)cc4)c3=O)C2)cc1	none
COc1ccc(C2C=C(c3ccc(Br)cc3)Nc3nnnn32)c(OC)c1 (stereo not drawn)	none
COc1ccc(CN2C[C@@H](F)[C@@H](OCc3nc4ccncc4[nH]3)C2)cn1	none
CS(=O)(=O)N1CCCN(S(=O)(=O)c2ccccc2)CCC(=O)NCC1	none
Cc1ccc2nc3n(c2c1)[C@@H](CNC1CCN(C)CC1)COC3	none
CCC(C)(C)C(=O)NCCc1noc(C2CC2)n1	none
CCOc1ccc(-c2cnc(-c3cnc(CC)nc3)[nH]2)cc1OCC	Pf Dd2 inh 10µM
CCn1ccc(C(=O)N2CCC(N3C(=O)C(OCC4CC4)C34CCOCC4)CC2)n1 (stereo not drawn)	none
CN1CCN(c2ncc(C(=O)O)c(-c3ccccc3)n2)CC1	none
COc1cccc(-c2noc(CC3CCN(C(=O)c4ccc(C)cc4)CC3)n2)c1	none
O=C1Nc2ccc(-c3ccc4c(c3)OCO4)cc2C(=O)N2CCN(C(=O)COc3ccccc3)C[C@H]12	none
Cc1ccc2oc(=O)c3cnn(CC(=O)Nc4ccc(Br)cc4C)c3c2c1	none
CNC(C)c1cnccn1 (stereo not drawn)	none
CN[C@@H](C)C(=O)N[C@@]1(C)OC[C@@H]2CC[C@H](C(=O)Nc3ccc(F)c(OC)c3)N2C1=O	none
O=C(O)c1ccc(CN2CCC3(CC2)CC(C(=O)O)N(C(=O)C2CC2)C3)cc1 (stereo not drawn)	none
O=C(c1ccoc1)N1CCC(N2C(=O)C3(CCCCC3)C2c2ccncc2)CC1 (stereo not drawn)	none
CC1CCCN(Cc2c(O)ccc3c(=O)c(-c4ccc(Cl)cc4)c(C(F)(F)F)oc23)C1 (stereo not drawn)	Pf Dd2 inh 0.708µM
Cc1ccc(-c2noc([C@@H]3CCCN3C(=O)CCCc3ccccc3)n2)cc1	Pf Dd2 inh 11µM
COc1cc(OC)nc(N2C[C@H]3OC(=O)N(Cc4ccccc4OC)[C@H]3C2)n1	Pf Dd2 inh 3.55µM
COCCN1C(=O)c2ccccc2C(C(=O)Nc2ccc3c(c2)OCO3)C12CCCC2 (stereo not drawn)	Pf Dd2 inh 12.6µM
CCc1ccc(C2CC(=O)c3c([nH]c(C(=O)OCCOc4ccccc4)c3C)C2)cc1 (stereo not drawn)	Pf Dd2 inh 5µM
Cc1cccc(NC(=O)N2CCC(Cc3nc(-c4ccccc4)n[nH]3)CC2)c1	Pf Dd2 inh 1.6µM
CCOC(=O)c1[nH]c2c(c1Cc1ccccc1C)C(=O)CC(c1ccccc1)C2 (stereo not drawn)	Pf Dd2 inh 8.9µM
CC1=C[C@@H](CN2CCC(O)CC2)[C@H](C(C)C)C[C@H]1Cc1nnc(-c2ccc(N(C)C)cc2)o1	Pf Dd2 inh 3.5µM
CCN(CC)CCCNC(=O)CN1C(=O)COc2ccc(S(=O)(=O)N3CCC(C)CC3)cc21	none
COCC(=O)NCC1(COc2cccnc2)C[C@@H](O)[C@@H](O)C1 (stereo partly drawn)	none
Cc1ccc(-n2ncc(C(=O)NC3CCCC3)c2C2CCN(C(=O)OC(C)(C)C)CC2)c(C)c1	Pf Dd2 inh 10µM
CSc1ccc(-c2ccc3c(c2)C(=O)N2CCN(C(=O)CC(C)(C)C)C[C@@H]2C(=O)N3)cc1	Pf Dd2 inh 5.6µM
COc1ccccc1CN1C(=O)O[C@@H]2CN(C(=O)NC3CCCCC3)C[C@@H]21	none
COc1ccc(CCC(=O)N[C@@H]2CN(c3ncccn3)C[C@H]2CO)cc1	none
O=C(Cc1ccccc1)N1CCCC1c1nc(CCOCC2CC2)no1 (stereo not drawn)	none
CC(C)(C)OC(=O)N1CCC(c2c(C(=O)NCc3cccs3)cnn2-c2cccc(F)c2)CC1	Pf Dd2 inh 7.9µM
c1cc2nnc(C3CCC3)n2nc1N1CCOCC1	none
CN1CCc2nc(N3CCN(CC4CCCCC4)CC3)sc2C1	none
COCC(=O)N1CCCN(C(=O)C2CC2)c2ccccc21	none
CC(C)CCN1C(=O)CC[C@@]2(C(=O)NCc3ncc[nH]3)CCCC[C@H]12	none
COc1ccc(C(=O)N2CCOCC(O)(CN3CCCC3)C2)c(OC)c1 (stereo not drawn)	none
CC(C)(C)C(=O)N1CCC2(CCCN(Cc3cccc(F)c3F)C2=O)C1 (stereo not drawn)	none
